Where “and” joins values, the source holds several entries; their conditions need not be identical. Identical values can stand only once. The campaign covered roughly 350,000 compounds. About 1,600 (0.46%) were called active. This is one part of a sample in which actives are shown more often than they occur.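 Rule for the calls: active = every replicate reaching a set inhibition limit, whatever the replicate mean (cut at about 25% in these data); inconclusive = mean inhibition reaches that limit but some replicates miss it; inactive = the rest.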 The source holds several records for some structures; these can differ, active in one and inactive in another.

This note sets out measurements from PubChem BioAssay AID651704 (Broad Institute, 2012).

In the assay the target is Protein AF-9 (Homo sapiens) (UniProt P42568). The assay can be described thus: inhibitors of AF4 peptide binding to AF9, primary screen, biochemical, AlphaScreen, biotin-AF4 peptide, FLAG-AF9, single point (AID 651704).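 Note: 0% = plate neutral control median and 100% = total signal loss.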 The note with it: at 10 µM, stronger effect = higher value. (In general: In Alpha technology, singlet oxygen from a donor bead excites a nearby acceptor bead.)
Protein AF-9 (Homo sapiens), sequence (P42568 whole entry, looked up): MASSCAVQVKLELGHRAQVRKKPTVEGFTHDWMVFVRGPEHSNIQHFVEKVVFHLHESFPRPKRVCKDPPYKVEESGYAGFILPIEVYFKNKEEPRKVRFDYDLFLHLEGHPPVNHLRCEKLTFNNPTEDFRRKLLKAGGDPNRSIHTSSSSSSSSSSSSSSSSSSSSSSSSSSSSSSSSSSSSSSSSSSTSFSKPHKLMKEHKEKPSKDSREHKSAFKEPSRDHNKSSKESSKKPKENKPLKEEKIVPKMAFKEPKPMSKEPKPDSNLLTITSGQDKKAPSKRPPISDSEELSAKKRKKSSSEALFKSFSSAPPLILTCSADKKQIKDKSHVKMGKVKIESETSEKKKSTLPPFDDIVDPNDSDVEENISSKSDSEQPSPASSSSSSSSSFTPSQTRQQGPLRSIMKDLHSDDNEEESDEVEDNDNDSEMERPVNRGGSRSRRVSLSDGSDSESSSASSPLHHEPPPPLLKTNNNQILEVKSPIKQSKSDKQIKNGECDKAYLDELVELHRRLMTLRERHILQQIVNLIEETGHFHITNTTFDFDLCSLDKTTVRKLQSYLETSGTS
Take `Cc1noc(C)c1S(=O)(=O)N(C)C[C@@H]1OCCCC[C@H](C)Oc2ccc(NC(=O)NC(C)C)cc2C(=O)N([C@H](C)CO)C[C@@H]1C`: the inhibition (usually the change of the read-out against control, counted positive when it falls) is 1.67% (inactive).

With `O=C(NCCNc1ccccc1[N+](=O)[O-])c1ccccc1F`, the inhibition is 0.524% (inactive). The figure for `Cc1cc2oc3ccc(NCCC4CCCN4C)cc3c(=O)c2cc1C` (configuration not stated) is 27.8% (active); for `CO[C@H]1CN(C)C(=O)c2cc(NS(=O)(=O)CC(F)(F)F)ccc2OC[C@H](C)N(C(=O)c2ccc3c(c2)OCO3)C[C@H]1C` it is -1.49% (inactive).

As to `COc1cccc2c1C(=O)c1c(O)c3c(c(O)c1C2=O)CC(O)(C(C)=NNC(=O)c1ccc(Cl)c(Cl)c1)CC3OC1CC(N)C(O)C(C)O1` (configuration not stated), the inhibition is 33.8% (active). In the case of `COc1ccccc1C(=O)Nc1ccc2c(c1)C(=O)N(C)C[C@@H](OC)[C@@H](C)CN(C)[C@H](C)CO2` it was -2.27% (inactive); in that of `COc1cccc(S(=O)(=O)Nc2ccc3c(c2)[C@H]2C[C@H](CC(=O)N4CCCCC4)O[C@@H](CO)[C@H]2O3)c1`, 0.52% (inactive). As to `O=C(C[C@@H]1C=C[C@H](NC(=O)Nc2ccccc2F)[C@@H](CO)O1)NCc1ccccc1`, the inhibition is -2.34% (inactive). `COc1ccc2c3c([nH]c2c1)[C@H](CO)N(Cc1cccc(F)c1)CC31CCN(Cc2ccccn2)CC1`: the inhibition was 6.18% (inactive). In the case of `COc1cccc(CNC(=O)CN2C(=O)NC(Cc3ccccc3)(c3ccccc3)C2=O)c1` (configuration not stated) it was -3.3% (inactive); in that of `N#Cc1cccc(-c2ccc(C3[C@@H]4CN(C(=O)C5CCC5)C[C@H]3N4)cc2)c1` (some centres not stated), -2.89% (inactive) and 1.48% (inactive). The figure for `COc1cc(CN2CC3(CN(S(=O)(=O)c4cn(C)cn4)C3)c3c(n(C)c4cc(OC)ccc34)[C@H]2CO)cc(OC)c1` is 12.6% (inactive). Take `C#CCOCCOCCOCCNc1nc(N2CCN(C(=O)[C@H](CCCN=C(N)N)n3cc(C(N)[C@@H](C)CC)nn3)CC2)nc(N2CCN(C(=O)[C@H](CO)n3cc([C@@H](N)C(C)C)nn3)CC2)n1` (some centres not stated): the inhibition was 29.3% (active). In the case of `COc1ccc2c3c([nH]c2c1)[C@@H](CO)N(Cc1cccc(F)c1)CC31CN(CC2CC2)C1` it was 23.8% (inactive); in that of `CN1C(=O)c2cc(NC(=O)C3CCCC3)ccc2OC[C@@H]2O[C@@H](CC(=O)NCCc3ccncc3)CC[C@@H]21`, 1.93% (inactive). In the case of `CC(=O)Nc1cc(-c2ccc(N3CCN(C)CC3)cc2)cn2c(-c3cccc(C(=O)N(C)C)c3)cnc12` it was 9.58% (inactive). In the case of `Cc1cc(=O)n2nc(N3CCCC(C(=O)NCc4cccc(Cl)c4)C3)sc2n1` (configuration not stated), the inhibition was 2.52% (inactive). With `COCCNC(=O)C1CCN(C(=O)C2CC(=O)N(c3ccc(C)cc3)C2)CC1` (configuration not stated), the inhibition is 50.4% (active). In the case of `C[C@@H]1CN([C@H](C)CO)C(=O)c2cc(-c3ccc(F)cc3)cnc2O[C@@H]1CN(C)Cc1ccc(C(=O)O)cc1` it was -1.88% (inactive). Turning to `Cc1ccc2c(c1)C1CN(C)CCC1N2S(=O)(=O)c1cccc(F)c1` (configuration not stated), the inhibition was 4.04% (inactive). In the case of `CN1CCC(CN)(N2CCN(c3ccccc3)CC2)CC1` it was 33.8% (active). In the case of `CCC(=O)N1C[C@@H](C)[C@H](OC)CN(C)C(=O)c2cc(NC(=O)NC3CCCC3)ccc2OC[C@H]1C` it was -2.77% (inactive); in that of `COc1ccccc1NC(=O)N1CCCCN2[C@H](CO)[C@H](c3ccc(C#CC4CC4)cc3)[C@@H]2C1`, 6.56% (inactive); in that of `Cc1noc(C)c1NC(=O)N(C)C[C@H]1Oc2ccc(N(C)C)cc2CC(=O)N([C@H](C)CO)C[C@H]1C`, -0.871% (inactive).

On to `Cc1ccc(S(=O)(=O)N2CCCCC2)cc1NC(=O)c1cccnc1`, for which the inhibition is 2.47% (inactive). In the case of `Cn1cnc(S(=O)(=O)NC[C@@H]2CC[C@@H]3[C@@H](CN3Cc3nccs3)O2)c1` it was -5.79% (inactive); in that of `O=C([C@H]1N[C@H]2c3ccc(-c4ccccc4)c(=O)n3C[C@H]2[C@@H]1CO)N1CCOCC1`, -1.96% (inactive). Consider `COc1cc(/C=C/C(=O)OCC(=O)c2ccccc2)cc(OC)c1OC`, for which the inhibition is 4.16% (inactive). The figure for `O=C(O)C[C@@H]1CC[C@H](NC(=O)CCN2CCCCC2)[C@H](CO)O1` is -0.492% (inactive); for `C[C@@H]1CN([C@@H](C)CO)C(=O)c2c(c3ccccc3n2C)-c2ccccc2CO[C@@H]1CN(C)Cc1ccc2c(c1)OCCN2C` it is 30.8% (active); for `C#CCOCCOCCOCCNc1nc(N2CCN(C(=O)[C@H](CO)n3cc([C@@H](N)C(C)C)nn3)CC2)nc(N2CCN(C(=O)[C@H](CCC(=O)O)n3cc([C@@H](N)[C@H](C)CC)nn3)CC2)n1` it is 0.229% (inactive). Take `CN(C)c1ccc(Nc2c3c4c(cccc4n(C)c2=O)C(=O)c2ccccc2-3)cc1`: the inhibition was 64.1% (active). The figure for `COc1ccc(C(=O)COC(=O)c2ccc([N+](=O)[O-])s2)cc1OC` is -0.958% (inactive).

In the case of `COc1ccc2c3c(n(C)c2c1)[C@H](CO)N(C(C)=O)CC31CN(C(=O)c2cnccn2)C1`, the inhibition was -3.28% (inactive). For the molecule `Cc1ccc2c(c1)C1CN(C)CCC1N2S(=O)(=O)c1ccc(Oc2ccc([N+](=O)[O-])cc2)cc1` (configuration not stated), the inhibition was 20.9% (inactive) and 27.4% (active). In the case of `O=C(NC1CCCCC1)N1CC2(C1)[C@@H](c1ccccc1)[C@@H](CO)N2CC1CCOCC1` it was -1.54% (inactive); in that of `C/C=C/c1ccc([C@@H]2[C@@H](CO)N(C(=O)CN(C)C)C23CN(C(=O)C2CCCC2)C3)cc1`, 4.6% (inactive). In the case of `CC(C)NC(=O)Nc1ccc2c(c1)C(=O)N([C@@H](C)CO)C[C@H](C)[C@H](CN(C)C(=O)NC1CCCCC1)OCCCC[C@@H](C)O2` it was -3.2% (inactive). `CO[C@@H]1CN(C)C(=O)c2cc(NC(C)=O)ccc2OC[C@H](C)N(Cc2ccccn2)C[C@H]1C`: the inhibition is -0.12% (inactive). In the case of `COc1ccccc1C#Cc1ccc([C@@H]2[C@H](CO)N3CCCCN(C(=O)C4CCCC4)C[C@@H]23)cc1` it was 6.51% (inactive); in that of `CN(C)CCNC(=O)c1cccc(-c2cnc3c(NC=O)cc(-c4cccc(C(F)(F)F)c4)cn23)c1`, 37.1% (active); in that of `O=C(CC1CC1)Nc1ccc2c(c1)[C@@H]1C[C@@H](CC(=O)NC3CCCCC3)O[C@H](CO)[C@@H]1O2`, 0.025% (inactive). `C[C@H]1CN([C@@H](C)CO)C(=O)Cc2cc(N(C)C)ccc2O[C@@H]1CN(C)Cc1ccc(-c2ccccc2)cc1`: the inhibition is 51.6% (active).

In the case of `O=C(NCCCN1CCN(c2ccc(F)cc2)CC1)Nc1ccc([N+](=O)[O-])cc1`, the inhibition was 25.7% (active). In the case of `CCCNC(=O)N1CC2(CCN(Cc3ccc(F)cc3)CC2)c2c([nH]c3cc(OC)ccc23)[C@@H]1CO` it was 29.6% (active). In the case of `CC1CCN(C(=O)c2ccc3c(c2)NC(=O)CN3)CC1` it was 4.92% (inactive). As for `N#C[C@@H]1[C@@H](c2ccccc2C2=CCCC2)[C@H](CO)N1C(=O)NC1CCCC1`, the inhibition is 2.11% (inactive). In the case of `NC(=O)CSc1nnc(NC(=O)c2ccc3ccccc3c2)s1`, the inhibition is -1.88% (inactive).

Take `O=C(Nc1nnc(SCc2ccccc2Cl)s1)c1cccc([N+](=O)[O-])c1`: the inhibition is 48% (active).

As for `CC(C)C[C@@H](COCc1ccc(Cl)cc1)N1CCN(C(=O)c2ccc(Cl)cc2Cl)CCC1=O`, the inhibition was 1.49% (inactive). As to `O=C(C1CCCCC1)N1CC(=O)N2[C@H](CO)[C@@H](c3ccc(C#Cc4cccc(F)c4)cc3)[C@@H]2C1`, the inhibition is -3.43% (inactive). The figure for `CCN(CC)c1ccc(/C=N/Nc2nc(C)cc(C)n2)c(O)c1` is 79.7% (active). The figure for `COc1ccc2c3c(n(C)c2c1)[C@H](CO)N(C(=O)Nc1c(C)noc1C)CC31CN(CC2CC2)C1` is 1.61% (inactive); for `CN(C)C(=O)c1ccc(-c2ccccc2[C@@H]2[C@@H](C#N)N(C(=O)C3CCCC3)[C@H]2CO)cc1` it is -1.75% (inactive). The figure for `Cc1ccccc1S(=O)(=O)N1CC[C@H]2[C@H](CO)Nc3ccc(-c4cccc(F)c4)cc3[C@H]21` is -2.53% (inactive); for `Nc1ccc(C(=O)Nc2ccccc2N)cc1` it is -0.363% (inactive); for `COc1ccc(-c2ccc3[nH]c4c(c3c2)CCN2C[C@H]3[C@H](C)ON(C)[C@H]3C[C@@H]42)cc1` it is 27.4% (active).

Consider `COc1ccc(CN(C)C[C@@H]2OCCCC[C@H](C)Oc3ccc(NS(=O)(=O)c4cccs4)cc3C(=O)N([C@H](C)CO)C[C@@H]2C)cc1`, for which the inhibition is 5.32% (inactive). In the case of `CN(C)C(=O)C[C@@H]1C[C@@H]2c3cc(NC(=O)C4CCOCC4)ccc3O[C@@H]2[C@@H](CO)O1` it was -3.12% (inactive); in that of `COc1ccc2c3c(n(C)c2c1)[C@@H](CO)N(C(=O)Nc1cccc(F)c1)CC31CCN(Cc2nccs2)CC1`, 28.6% (active). The figure for `CN(C)c1ccc(C2N(C)C(=O)c3ccccc3N2C)cc1` (configuration not stated) is 2.23% (inactive). Turning to `O=C(CC1CC1)N[C@@H]1C[C@@H]2O[C@H](CO)CC[C@@H]2O[C@@H]1CCc1ccc(C#Cc2ccccc2)cc1`, the inhibition was -5.03% (inactive).

With `C[n+]1ccc(/C=C/c2c[nH]c3ccccc23)cc1`, the inhibition is 11.9% (inactive). The figure for `Oc1c(CN2CCCC2)cc(COCc2ccccc2)c2cccnc12` is 6.56% (inactive); for `CO[C@@H]1CC[C@@H]2CCOc3ccc(C#N)cc3C(=O)N(C)C[C@@H](C)C(=O)N(C)C[C@@H]1O2` it is 3.45% (inactive); for `COc1ccc2c(c1)c(=Cc1ccc(N(C)C)cc1)c1cc(-c3ccccc3)[n+](C)n12` it is 67.9% (active). In the case of `CN(C)C(CNC(=O)c1ccc(OCc2cn3ccccc3n2)cc1)c1ccco1` (configuration not stated) it was 0.31% (inactive); in that of `O=C(C[C@@H]1CC[C@H]2[C@@H](COC[C@H](O)CN2S(=O)(=O)c2ccccc2)O1)NCCN1CCCC1`, -0.246% (inactive). The figure for `COc1ccc(/C=C/C(=O)OCC(=O)NCc2cccs2)cc1OC` is 2.43% (inactive); for `N#C[C@@H]1[C@H](c2ccccc2C2=CCCCC2)[C@@H](CO)N1S(=O)(=O)c1cccc(F)c1` it is -2.55% (inactive); for `O=C(Cc1c[nH]c2ccccc12)N/N=C/c1cccc(F)c1` it is 2.76% (inactive). For the molecule `O=C([C@@H]1[C@@H](CO)[C@@H]2Cn3c(ccc(-c4ccccc4F)c3=O)[C@H]1N2C(=O)C1CCC1)N1CCCCC1`, the inhibition was -3.29% (inactive).
